Measurements published in PubChem BioAssay AID588343 (Broad Institute, 2011).
Hit rate of the full screen: of about 1,200 compounds, about 650 (54%) were called active. Inconclusive results (about 5%) are left out.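 How the source made its calls: active means signal-lowering curve whose fitted half-maximal concentration is at or below ten times the top valid dose tested; inconclusive means flat curve with 30 to 70% inhibition, or poor fit; inactive means signal increase, flat within 30%, or potency beyond limit.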 So high a share suggests a set chosen from earlier hits. A selection follows. Results with a measured potency or affinity are listed apart.

Assay: inhibitors of LMP1-driven NF-kB reporter, dose response, cell-based, HEK293, luciferase, cherry-pick (AID 588343);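 further: 0% = median of neutral control wells and -100% = MG132 positive control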
Conditions: HEK293 LMP1 TES2 NF-kB luciferase reporter, 16 h; series mostly up to 35 µM; activity change, negative = inhibition: at the top concentration

Activity change, negative = inhibition, inactive:
Cc1cc(N)nc(=O)n1C1CC(O)C(CO)O1 (stereo unspecified) 3.79%
O=C1CN(C(=O)c2ccc(F)c(S(=O)(=O)N3CCOCC3)c2)c2ccccc2N1 2.87%
COc1ccc(C(=O)OCC(=O)c2c[nH]c3ccccc23)cc1OC 19.4%
O=C(O)c1cc(=O)c2c(OCC(O)COc3cccc4oc(C(=O)O)cc(=O)c34)cccc2o1 -2.82%
Cc1ccc(NS(=O)(=O)c2ccc(NC(=O)C(C)Sc3ccc(Cl)cc3)cc2)c(C)c1 (stereo unspecified) -1.07%
COc1ccc(CNC(=O)COC(=O)[C@@H]2CCCN2C(=O)c2cccs2)cc1 12.8%
O=[N+]([O-])c1ccc(Cl)c(S(=O)(=O)NCC2CCCO2)c1 (stereo unspecified) -1.9%
CSc1ccc2c(c1)C(N1CCN(C)CC1)Cc1ccccc1S2 (stereo unspecified) 26.9%
O=C(c1ccc(C#CC2(O)CCCCC2)cc1)N1CCN(C(c2ccccc2)c2ccccc2)CC1 12.4%
COCCNC(=O)NC12CC3(C)CC(C)(CC(C)(C3)C1)C2 -9.45%
COc1cc(CC(=O)N(c2ccccc2)c2nc(C)cs2)cc(OC)c1OC -10.2%
Clc1ccc(-c2ccnc(Oc3ccc4ccccc4c3)n2)cc1 -0.802%
Cc1ccc(-c2cc(N)n3nc(-c4ccc(C)cc4)cc3n2)cc1 -2.58%
COC(=O)c1ccccc1NC(=O)CC(=O)Nc1ccccc1C(=O)OC -4.89%
Cc1nc(SCC(=O)c2cccc([N+](=O)[O-])c2)n[nH]1 -9.98%
C[C@H](CO)N1C[C@H](C)[C@@H](CN(C)C(=O)NC2CCCCC2)Oc2c(NS(=O)(=O)c3cn(C)cn3)cccc2C1=O -12.5%
NC1=NC(=O)NC1(c1ccccc1)c1ccccc1 -6.22%
COc1cc2nc(N3CCN(C(=O)C4CCCO4)CC3)nc(N)c2cc1OC (stereo unspecified) -3.99%
C[C@H](NC(=O)N1CCn2c1nc1ccccc12)C(=O)NCC1CCCO1 (stereo partly specified) -8.38%
CCOC(=O)OC(C)OC(=O)[C@@H]1N2C(=O)[C@@H](NC(=O)[C@H](N)c3ccccc3)[C@H]2SC1(C)C (stereo partly specified) 33.8%
CSc1oc(-c2ccc(F)cc2)nc1S(=O)(=O)c1ccc(F)cc1 -11.4%
CC(NC(=O)CCOc1ccccc1)c1ccccc1 (stereo unspecified) 18.7%
O=C(O)c1cn2c3c(ccc(Cl)c3c1=O)OCC2 48.2%
Oc1cccc(/C=N/NC(=S)NCCN2CCOCC2)c1O 9.95%
CN(C)CCC(c1ccccc1)c1ccccn1 (stereo unspecified) -3.57%
COC(=O)CN(c1ccccc1F)S(=O)(=O)c1ccc(C)cc1 1.91%
CC(=O)O[C@H]1CC[C@@]2(C)C(=CC[C@H]3[C@@H]4CC[C@H](C(C)=O)[C@@]4(C)CC[C@@H]32)C1 33%
CN(C)/C=C/C(=O)c1ccc2noc(-c3ccccc3)c2c1 -14.1%
CCON1C(=O)C2(CCCCC2)C(=O)C12C=CCCC2 (stereo unspecified) 14.9%
CCN(CC)c1ccc(NC(=O)c2cccc(F)c2)c(C)c1 -2.49%
CCOC(=O)CCSc1nc(N2CCOCC2)c2c(c1C#N)CC(C)(C)OC2 39.6%
CSc1nc(C)nc2c1c(=O)n(C)c(=O)n2C 3%
COCCn1c(SCc2ccc(C(=O)OC)o2)nnc1-c1c[nH]c2ccccc12 -5.45%
CCOc1ccc(NC(=O)CCc2nnc3ccc(N4CCC5(CC4)OCCO5)nn23)cc1 -2.59%
COc1ccc(C2CC(C(F)(F)F)n3ncc(C(=O)NCc4cccnc4)c3N2)cc1OC (stereo unspecified) -9.55%
CCCCCC(=O)NC(=S)Nc1ccc(Br)cc1C -9.81%
CC(CNC1CCCCC1)OC(=O)c1ccccc1 (stereo unspecified) 33.2%
CCC(=O)NC(=S)Nc1ccccc1C(F)(F)F 0.113%
CCN(C(=O)c1cccc(NC(=O)c2ccccc2)c1)C1CCCCC1 8.9%
COc1ccc(C(=O)N(CN2CCCC2=O)c2cc(C)on2)cc1OC 5.34%
O=C1OCC2=C1C(c1ccc3c(c1)OCO3)c1cc3c(cc1O2)OCO3 (stereo unspecified) -9.53%
CNC1(C)[C@H]2CC[C@H](C2)C1(C)C (stereo partly specified) 1.19%
Cc1ccc(NC(=O)/C=N/OCC(=O)NCc2ccccc2Cl)cc1 19.4%
COCC(=O)N(C)c1nnc(-c2ccccn2)s1 13.8%
Cc1cc(C)cc(C(=O)NCCC(=O)NCc2cc(=O)n(C)c(=O)n2C)c1 -6.55%
CCOCCCNC(=O)CN1C(=O)/C(=C\c2ccc(C)cc2)Sc2ccccc21 2.45%
Cc1ccc(S(=O)(=O)N2CCC[C@H]2C(=O)Nc2ccccc2C)cc1 -11.7%
CCN(C(=O)c1cc(OC)c(OC)c(OC)c1)C1CCCCC1 -5.54%
C[C@]12CC[C@@H]3c4ccc(OS(=O)(=O)O)cc4CC[C@H]3[C@@H]1CCC2=O 4.2%
O=c1c([N+](=O)[O-])cn(Cc2ccccc2)c(=O)n1Cc1ccccc1 20.6%
C[C@@]12C(=O)N(Cc3ccccc3)CC(=O)N1[C@H](/C=C/c1ccccc1)[C@@H]1C(=O)N(c3ccccc3)C(=O)[C@@H]12 14.8%
O=c1cc(-c2ccccc2)[nH]c2ccc(F)cc12 3.13%
O=C(C1CC1)N1N=C(c2ccc(Br)cc2)CC1(O)C(F)(F)F (stereo unspecified) -10.1%
COc1cc(OC)cc(-c2c(C#Cc3ccsc3)c3cc(-c4cc(OC)c(OC)c(OC)c4)ccc3n2C)c1 9.2%
Cc1cccn2c(=O)c(C=NCCO)c(NCc3ccco3)nc12 -3.39%
CCCc1nc(SCC(=O)NCc2ccco2)c2c(=O)n(C)c(=O)n(C)c2n1 19.7%
Cc1cccc(Nc2nc(Cl)ncc2F)c1C -11.5%
COc1ccccc1C=NN=Cc1ccccc1O 27.4%
COC(CNC(=O)c1ccc(N2CCC3(CC2)OCCO3)c([N+](=O)[O-])c1)OC -6.61%
CC(=O)Nc1ccc(NC(=O)C(c2ccccc2)c2ccccc2)cc1 1.86%
CCOC(=O)[C@H]1[C@H]2COc3ccc(OC)cc3[C@@H]2N2C(=O)CN(C)C(=O)[C@@]12C -6.5%
COc1ccc(C2=NN(C(=O)CSC3=NN4CCCC(=O)N=C4S3)C(c3cccc(OC)c3OC)C2)cc1 (stereo unspecified) 5.71%
CCOC(=O)Nc1ccc2c(c1)N(C(=O)CN(C)C)c1ccccc1CC2 -14.1%
Cn1c(=O)c2c(ncn2CC(=O)Nc2cc(S(=O)(=O)N3CCCCC3)ccc2O)n(C)c1=O 12%
CCCN1C(=O)C2(SC(NC(C)=O)=NN2C(C)=O)c2cc(C)cc(C)c21 (stereo unspecified) -12.8%
CCC(C)[C@H](NC(=O)NCc1cccnc1)C(=O)OC (stereo partly specified) 9.79%
